HT1080-NT tox: qHTS for induction of synthetic lethality in tumor cells producing 2HG: qHTS for the HT-1080-NT fibrosarcoma cell line | Potency, µM (series often up to 46.1 µM), for inactives: top-dose activity, negative = less viability, actives largely listed as cytotoxic | AID 686970, 2013 | hit rate 1.6% among 360,000 | HT-1080-NT fibrosarcoma viability, CellTiter-Glo ATP luminescence, 48 h;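 also: NT is the 2HG producing partner of a matched IDH1 knockdown line; 0% = DMSO-treated cells and -100% = media-only wells without cells; nearly all actives have a fitted effect of over 55% in size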
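Compounds were tested in concentration-response format on HT-1080-NT cells for 48 hours at 37 degrees C. Cell viability came from CellTiter-Glo luminescence; curves were classified by r2, response magnitude and activity.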
TDP1 cell noCPT: qHTS for Inhibitors of human tyrosyl-DNA phosphodiesterase 1 (TDP1): qHTS in cells in absence of CPT; AID 686978, 2013; hit rate 15% among 420,000; DT40 Tdp1-/- hTDP1 cells, no CPT, ATP luminescence, 48 h; Potency, µM (titrated, usually from 46.2 µM), for the others: top-dose activity change, negative = growth inhibition, most hits filed as inhibitors; also: nearly all actives have a fitted effect of over 55% in size
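A cellular qHTS used chicken DT40 cells lacking endogenous Tdp1 but carrying stably transfected human TDP1. Compounds were applied without camptothecin, and cell growth kinetics were judged by ATP-dependent luminescence after ≥48 hr.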
KB-3-1 tox: qHTS assay for MDR1-selective chemotherapeutics: Primary screen using the parental adenocarcinoma cell KB-3-1; KB-3-1 viability, CellTiter-Glo ATP luminescence, 72 h; Potency, µM (top dose mostly 46.1 µM), hits mostly cytotoxic; AID 1347075, 2019; hit rate 1.4% among 400,000; also: nearly all actives have a fitted effect of over 60% in size
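Cells are dispensed, compounds pinned in, plates held at 37 °C for 72 h, then CellTiter-Glo is added and luminescence read after 10 minutes. Cell line: parental KB-3-1 in phenol-red-free DMEM, 10% FBS.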
TDP1 cell CPT: qHTS for Inhibitors of human tyrosyl-DNA phosphodiesterase 1 (TDP1): qHTS in cells in presence of CPT | chicken DT40 Tdp1-/-;hTDP1 cells + 20 nM CPT, ATP luminescence, 48 h | Potency, µM (highest dose often 46.2 µM), for the others: top-dose activity change, negative = growth inhibition, usual class: inhibitors | hit rate 12% among 420,000; also: nearly all actives have a fitted effect of over 55% in size
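Chicken DT40 Tdp1-/- cells complemented with human TDP1, 400 cells/well, exposed to compounds plus 20 nM camptothecin for at least 48 h at 37 C; viability read as ATP content by CellTiter-Glo luminescence.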
HT1080 IDH1KD tx: qHTS for induction of synthetic lethality in tumor cells producing 2HG: qHTS for the HT-1080-IDH1KD cell line; AID 686971, 2013; Potency, µM (titrated, usually from 46.1 µM), inactives show at the highest dose activity, negative = toxicity, hits mostly cytotoxic; HT-1080 IDH1 knockdown viability, ATP luminescence, 48 h; hit rate 2% among 360,000;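 also: 0% = DMSO wells and -100% = cell-free medium wells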
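Knockdown cells (IDH1KD HT-1080) received compounds 2 h after plating at 750 cells/well and were kept 48 h at 37 °C in 5% FBS RPMI. A CellTiter-Glo luminescence read gave % activity for curve fitting.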
KB-V1 MDR tox: qHTS assay for MDR1-selective chemotherapeutics: Primary screen using the drug-selected MDR subline cells KB-V1. KB-V1 MDR cells viability, CellTiter-Glo, 72 h. Potency, µM (titrated, usually from 46.1 µM), most hits filed as cytotoxic. hit rate 3.4% among 400,000; also: nearly all actives have a fitted effect of over 60% in size
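Potencies derive from concentration-effect curves fitted to normalized luminescence (CellTiter-Glo) of KB-V1 cells treated for 72 h at 37 degrees C in phenol-red-free DMEM containing 10% FBS.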
An asterisk follows results filed as active; i = inactive; ? = inconclusive; . = no result given; [ ] = remark or other dose. The list is not random: actives were taken first. Their share in the collection is about 19%. Calls follow the shape of the dose curve; as a rule, active = well fitted curve in the direction sought with a large enough effect; inconclusive = small, poorly fitted or top-dose-only effect, or another doubt; inactive = no such curve, though single readings can be large; an effect the other way counts as inactive or inconclusive. Unless noted, % is scaled to controls: 0 for no effect and ±100 for the full control effect; potency is read from the fitted curve at half-maximal effect.

SMILES | HT1080-NT tox | TDP1 cell noCPT | KB-3-1 tox | TDP1 cell CPT | HT1080 IDH1KD tx | KB-V1 MDR tox
Cc1ccnc(NC(=O)C(C)N2C(=O)c3ccccc3S2(=O)=O)c1 (configuration not stated) | 14% | 4% | i | 3% | ? | i
CC(C)C[C@@H](CN1CCC[C@@H]1CN1C(=S)NC[C@@H]1Cc1ccccc1)N1C[C@H](Cc2ccc(O)cc2)N(CCc2ccccc2)C1=S | ? | 18µM* | i | ? | ? | ?
Cc1ccc(-n2nc(C)c3c(C(=O)NCCc4ccccc4)cc(C)nc32)cc1 | . | ? | i | ? | . | i
CCN(CC)C(=O)c1[nH]cnc1C(=O)NCC(=O)OC(C)(C)C | 1% | -10% | i | 0% | 1% | i
CC(C)(C)OC(=O)N1CCCC(C(=O)Nc2cccc(C(=O)NC3CC3)c2)C1 (configuration not stated) | 8% | -8% | i | -6% | 5% | i
CCN(C(=O)c1cn(CC(C)C)c(=O)c2cc(OC)c(OC)cc12)c1cc(OC)ccc1OC | . | 15µM* | i | 13µM* | . | i
O=C(CN1CCN(c2ccccc2)CC1)N1CCN(c2ccccc2)CC1 | -2% | ? | i | ? | 1% | 21µM*
NS(=O)(=O)c1ccc(NC(=O)Nc2ccc(S(N)(=O)=O)cc2)cc1 | 1% | 11% | ? | -1% | 1% | ?
COc1ccc(-c2ccc(CCC(=O)O)n2-c2ccccc2C(F)(F)F)cc1 | . | ? | 18µM* | ? | . | i
Cn1c(CNC(=O)c2ccc(F)cc2)nc2ccccc21 | -2% | -28% | i | ? | 2% | i
CCOC(=O)C1CCN(C(=O)Cn2ncc3c4ccccc4n(Cc4ccc(F)cc4)c3c2=O)CC1 | . | 1.8µM* | i | 3.3µM* | . | i
COC(=O)[C@@]12CCCN1[C@H](c1ccc(-c3ccc(Cl)c(Cl)c3)c(OC)c1)[C@H]1C(=O)N(C)C(=O)[C@H]12 | ? | 23µM* | i | 13µM* | -29% | ?
CCOC(=O)c1c(C)c(-c2ccccc2)n(CC(=O)Nc2cccc(F)c2)c1C | . | ? | i | 5% | . | i
COCCCn1c(=N)c(C(N)=S)cc2c(=O)n3cccc(C)c3nc21 | 10% | 23µM* | i | 18µM* | 9% | i
O=C(CN(Cc1ccccc1)S(=O)(=O)c1ccc2c(c1)OCCO2)N/N=C/c1cccc(Br)c1 | -8% | ? | i | ? | -15% | 18µM*
COc1ccc2occ(C(=O)c3coc4ccc(O)c(CN(C)C)c34)c2c1 | -3% | ? | i | 16µM* | -16% | ?
Fc1ccc(-n2ncc3c(NCCC4=CCCCC4)ncnc32)cc1 | . | ? | i | ? | . | i
O=C(NCCCc1nc2ccccc2n1CCCOc1ccccc1)C1CCCCC1 | . | 10µM* | i | 11µM* | . | ?
CCOC(=O)[C@@H]1CSCCS(=O)(=O)N1Cc1ccccc1Br | 4% | -24% | i | -29% | 7% | i
CCCN(CC(=O)Nc1ccccc1C)C(=O)CCN1C(=O)c2cccc([N+](=O)[O-])c2C1=O | 1% | -19% | i | 6% | -2% | i
CC12CCC(=O)N1C(C(=O)OCc1c(Cl)cccc1Cl)CS2 (configuration not stated) | -7% | -22% | i | -2% | 1% | i
Cn1c(SCC(=O)Nc2ccccc2C(F)(F)F)nc2c(c1=O)SCC2 | ? | 10µM* | ? | 16µM* | -16% | ?
CN(C(=O)c1ccc(NC(=O)Cc2cccc(NC(=O)C3CCCN(C(=O)C4CCCC4)C3)c2)cc1)C1CC1 (configuration not stated) | -1% | ? | i | -26% | 0% | i
COc1ccc(OC)c2[nH]c(=O)c(CCNC(=O)c3ccc(S(=O)(=O)N(C)C)cc3)cc12 | 5% | -22% | i | 1% | 7% | i
N#Cc1c(-c2ccc(Cl)cc2)c(-c2ccc(Cl)cc2)nn(CCOC(=O)CCC(=O)O)c1=O | 5.2µM* | ? | 2.3µM* | 10µM* | 7.3µM* | 7.3µM*
SMILES | HT1080-NT tox | TDP1 cell noCPT | KB-3-1 tox | TDP1 cell CPT | HT1080 IDH1KD tx | KB-V1 MDR tox
CCc1nnc(NC(=O)CSc2nnc(CNc3ccc(F)cc3)n2C2CCCCC2)s1 | 0% | -1% | i | 1% | 0% | ?
OC(c1ccc(F)cc1)c1nc(-c2ccc(F)c(Cl)c2)cs1 (configuration not stated) | ? | ? | i | ? | ? | i
CCOC(=O)C1(C)C=C(Nc2ccc(C(=O)O)cc2)C(=O)N1c1ccc(C(=O)O)cc1 (configuration not stated) | . | 4% | i | 24% | . | i
CCn1c(CCC(=O)Nc2nc3c(s2)CCCC3)nc2cc(S(=O)(=O)N(C)C)ccc21 | -7% | -20% | i | 9% | -2% | 23µM*
COc1ccc(CN2CCc3cc(OC)c(OC)cc3C2)cc1O | 1% | ? | ? | ? | -10% | 16µM*
O=C(Nc1cc([N+](=O)[O-])ccc1F)C1CCN(S(=O)(=O)c2cccs2)CC1 | -2% | ? | . | ? | 5% | .
O=CNc1cc(-c2cccc(F)c2)cn2c(-c3ccc(F)cc3)cnc12 | 1% | ? | i | 29µM* | 18% | ?
CCn1nnc2cc(C(=O)Nc3cccc(Cl)c3)ccc21 | . | -17% | i | 6% | . | i
CC(C)(C)OC(=O)NCC1CCC(C(=O)NC[C@H](CC(=O)O)c2ccc(Cl)cc2)CC1 (some centres not stated) | 4% | -5% | i | -6% | 1% | i
CCCC(=O)C1=C(O)C(C(=O)OC)C(C)(C)CC1=Nc1ccc(Br)cc1 (configuration not stated) | -2% | 23µM* | i | ? | -12% | i
CCn1c(=O)cc(OCC(=O)O)c2ccccc21 | 10% | 3% | i | 4% | 8% | ?
CC1CCN(S(=O)(=O)c2ccc3c(c2)N(CC(=O)NCCCN2C(C)CCCC2C)C(=O)CO3)CC1 (configuration not stated) | -3% | 12% | i | 2% | -2% | i
CCOc1ccc(CCNC(=O)c2[nH]c(C)c(C(C)=O)c2CC)cc1OCC | ? | 23µM* | i | 18µM* | ? | ?
CCCCNC(=O)NNC(=O)COc1cc(C)cc(C)c1 | 14% | 2% | i | -3% | 2% | i
O=C(CSc1ccccn1)N1CCN(c2ncc(C(F)(F)F)cc2Cl)CC1 | -15% | 16µM* | i | ? | -13% | i

Compound activity as filed in PubChem BioAssay.
